# High-throughput results as filed in PubChem.
# Many of the other results were omitted from the sample, so hits are more common in it than they were.
# PI5P4K alpha inh: inhibitors of human PI5P4K alpha; P48426; PI5P4Kalpha enzyme, ADP-Glo luminescence, 60 min; hits give low values; max response, %; 330,000 compounds, 1.2% hits; active = max response of -50% or lower; inconclusive = between -30% and -50%; inactive = -30% or higher; also: value at the top dose of about 77 µM
#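 PI5P4Kalpha ADP-Glo assay; 5 microM ATP final; 60 min RT reaction; HEPES pH 7.4/EGTA/CHAPS, 5% DMSO; controls lacking substrate or enzyme; luminescent end-point.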
# Tb PGK inh: T. brucei PGK inhibition; Potency, µM (titrated, usually from 57.5 µM), actives largely listed as inhibitors; P07378; AID 602233; PGK/GAPDH coupled, Kinase-Glo luminescence, 60 min; 380,000 compounds, 0.043% hits; also: nearly all actives have a fitted effect of over 60% in size
#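 Luminescent ATP detection (Kinase-Glo Plus) follows a 60-minute room-temperature incubation, with wells lacking PGK as controls. Buffer: 100 mM TEA (pH 7.6), 5 mM MgCl2, 0.01% Tween-20. Coupling enzyme GAPDH (100 nM final) supplies unstable 1,3-BPG in-well.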
# PI4K2A inh: PI4K2A (human) kinase inhibition; Q9BTU6; purified PI4K2A, ADP-Glo luminescence, 1 h; hits give low values; activity change, negative = inhibition, % at 76.9 µM; 420,000 compounds, 0.13% hits; AID 1346378; in the data active = activity change below about -50%; inconclusive = mostly about -30% to -49%
# Target sequence (Q9BTU6 whole entry, looked up): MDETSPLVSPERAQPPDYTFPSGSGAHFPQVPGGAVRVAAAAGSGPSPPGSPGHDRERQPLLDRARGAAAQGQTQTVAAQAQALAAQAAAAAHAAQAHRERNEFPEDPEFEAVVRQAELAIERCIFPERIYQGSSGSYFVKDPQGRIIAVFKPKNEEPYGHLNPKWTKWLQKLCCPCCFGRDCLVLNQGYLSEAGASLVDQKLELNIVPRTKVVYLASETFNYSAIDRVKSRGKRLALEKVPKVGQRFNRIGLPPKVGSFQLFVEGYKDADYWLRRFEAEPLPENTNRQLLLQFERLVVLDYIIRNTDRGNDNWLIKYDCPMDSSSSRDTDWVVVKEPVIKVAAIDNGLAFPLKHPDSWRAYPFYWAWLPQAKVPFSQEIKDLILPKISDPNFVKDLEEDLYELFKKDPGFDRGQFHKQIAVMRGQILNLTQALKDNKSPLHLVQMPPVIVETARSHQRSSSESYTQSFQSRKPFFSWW
#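 PI4K2A activity was measured by ADP-Glo luminescence: enzyme (4 ug/mL stock) and phosphatidylinositol (1.2 mM stock) in Tris pH 7.5/MgCl2/EGTA/Triton X-100 buffer were reacted with ATP (300 microM stock) for one hour at ambient temperature.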
# Tb PFK block: T. brucei PFK enzyme inhibition; Potency, µM (series often up to 57.5 µM), actives largely listed as inhibitors; AID 485367; O15648; T. brucei PFK, ADP-Glo luminescence; 330,000 compounds, 0.17% hits; also: nearly all actives have a fitted effect of over 60% in size
#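 1.25 nM PFK with 0.5 mM F6P and 0.1 mM ATP in 0.1 M TEA pH 8.0, 5 mM MgCl2, incubated 45 min at room temperature; ADP measured by ADP-Glo luminescence; compounds titrated up to 57 uM.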
# Pin1 inhibitor: human Pin1 inhibition | Q13526 | Pin1 FP peptide displacement, HiFluor488, 10 min | Potency, µM (highest dose often 115 µM), usual class: inhibitors | 390,000 compounds, 0.009% hits; active = well fitted inhibition curve with a large enough effect in the polarisation, with a control signal flat, not every such curve was filed as active; inconclusive = small, poorly fitted or top-dose-only effect, or effect the other way, or a change in a side signal; inactive = no such curve, though single readings can be large or run the other way; the % refers to the polarisation
# Target sequence (Q13526 whole entry, looked up): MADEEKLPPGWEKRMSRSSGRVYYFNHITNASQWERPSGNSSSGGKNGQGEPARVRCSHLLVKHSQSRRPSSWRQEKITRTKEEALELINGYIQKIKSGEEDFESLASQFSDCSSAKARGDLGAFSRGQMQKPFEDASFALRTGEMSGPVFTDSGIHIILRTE
# Numbers stand for hits; 0 = inactive; ? = inconclusive; - = not tested or not shown. Unless noted, calls follow the shape of the dose curve; as a rule, active = well fitted curve in the direction sought with a large enough effect; inconclusive = small, poorly fitted or top-dose-only effect, or another doubt; inactive = no such curve, though single readings can be large; an effect the other way counts as inactive or inconclusive.
SMILES,PI5P4K alpha inh,Tb PGK inh,PI4K2A inh,Tb PFK block,Pin1 inhibitor
O=[N+]([O-])c1ccc(O)c(-c2nn[nH]n2)c1,-53.6,0,0,0,-
Cc1csc(NC(=O)Cn2nc(C)c([N+](=O)[O-])c2C)n1,0,0,0,0,0
O=C1N=c2ccccc2=C1c1sc(NS(=O)(=O)c2ccccc2)nc1O,-61,0,0,0,0
Cc1cc(/C=N/n2c(COc3ccccc3)nc3ccccc3c2=O)c(O)c([N+](=O)[O-])c1,-51,0,0,0,0
Cc1cccc(Cc2cnc(N3C(=N)SC(c4ccccc4)C3=O)s2)c1 (stereo not given),-55,0,0,0,0
CCOC(=O)C1=NOC(C(=O)NC2CCCC2)(C(=O)c2ccc(OC)cc2)C1 (stereo not given),-,-,0,-,-
CCN(CC)CC(=O)Nc1c(C)cccc1C(=O)OC,-,-,0,-,-
O=C(CN1C(=O)S/C(=C\C=C\c2ccccc2)C1=O)Nc1ccccc1C(=O)O,-67,0,0,0,0
O=C(NCCc1ccccc1)OCc1cn(-c2cccc(C(F)(F)F)c2)nn1,-,-,0,-,-
C#CCOCCOCCOCCNc1nc(N2CCN(C(=O)CCCCCCCCCCNC(=O)[C@H]([C@@H](C)CC)n3cc(CCCCN=C(N)N)nn3)CC2)nc(N2CCN(C(=O)CCCCCCCCCCNC(=O)[C@H](CCCCN)n3cc(C)nn3)CC2)n1,-89,0,0,0,?
COc1cc2c(cc1OC)-c1cc3ccc(OC)c(OC)c3c[n+]1CC2,0,0,0,0,0
N#CCc1nc2ccc(S(=O)(=O)N3CCOCC3)cc2s1,-64,0,0,0,?
O=C(NN=C1CCCC1)c1cc(O)cc(O)c1,-79,?,0,0,?
Cc1ccc(NC(=O)CN2C(=O)N/C(=C/c3ccccc3OCc3cccc(C(=O)O)c3)C2=O)cc1,0,22µM,0,?,-
COc1ccc(C2c3c(N)nc(CCCc4ccccc4)nc3Oc3ccc4ccccc4c32)cc1OC (stereo not given),-,-,-,-,0
C=C(C)Cn1c(SCC(=O)NN=Cc2c(O)ccc3ccccc23)nnc1-c1ccc(Br)cc1,-,-,0,-,-
CC(c1cc(F)ccc1O)c1c[nH]c2ccccc12 (stereo not given),-,-,0,-,-
COc1ccc(NC(=S)NNC(=S)Nc2cccc(C(F)(F)F)c2)cc1,-78,0,0,0,0
O=C(OCC#CCSc1nnc(-c2cccc3ccccc23)o1)c1sc2ccccc2c1Cl,-,-,-,-,0
COc1ccc(NC(=O)N2CCc3ccccc32)cc1,?,?,-54,0,0
C=CC[C@@H](CC(=O)NCCO)C(=O)NC[C@H](OC(=O)[C@@H](CC=C)Cc1ccc(F)cc1)c1ccccc1,0,0,-51.5,0,0
Cn1c(COc2ccccc2)nnc1SCC(=O)Nc1ccc(S(=O)(=O)Nc2nccs2)cc1,-,-,0,-,-
CC1=NN(c2cc(Cl)c(S(=O)(=O)O)cc2Cl)C(=O)C1,0,?,0,-,?
O=c1[nH]c(=S)[nH]cc1S(=O)(=O)c1cccc(Cl)c1,-57,0,0,0,0
CC(C)C(=O)OCCCN1CCC2(CCC(c3ccccc3)CC2)C1=O (stereo not given),-,-,0,-,-
SMILES,PI5P4K alpha inh,Tb PGK inh,PI4K2A inh,Tb PFK block,Pin1 inhibitor
Cc1ccc2nc(NC(=O)c3ccc(N4C(=O)CCC4=O)cc3)sc2c1,-54,0,0,0,0
CCc1cccc(NC(=O)C2CCC(CNS(=O)(=O)c3csc(C(N)=O)c3)CC2)c1 (stereo not given),-,0,0,-,0
CC(C)(C)OC(=O)NCCCCC1=CC2=CC(=O)C(C)(O)C(=O)C2=CO1 (stereo not given),-80,0,0,-,0
O=C(O)c1ccc(/C=C2\SC(=S)N(NC(=O)c3ccccc3[N+](=O)[O-])C2=O)cc1,?,0,0,0,0
CN(C)C(=O)c1cccc(-c2cnc3c(NC=O)cc(-c4ccccc4Cl)cn23)c1,-65,-,0,-,-
O=C(COC(=O)c1ccc(CO)cc1)Nc1ccc2ccccc2c1,0,0,0,0,0
NC1=C(Cl)C(=O)c2ccccc2C1=O,-55.7,0,0,-,0
O=C(OCC1(COC(=O)c2cccnc2)CCCC(COC(=O)c2cccnc2)(COC(=O)c2cccnc2)C1O)c1cccnc1,-,-,0,-,-
O=C(Cn1nc(-c2ccccc2)c2ccccc2c1=O)Nc1ccc(F)cc1,0,0,0,0,0
CC(C1SC(=S)NC1=O)C1SC(=S)NC1=O (stereo not given),-77.5,0,0,-,-
COc1cccc(/C=C/C(=O)OCC(=O)NCCC2=CCCCC2)c1,-65,0,0,0,?
CC(=O)NCCn1c(SCc2ccccc2F)nc2ccccc2c1=O,-,0,0,0,0
O=S(=O)(c1ccc2oc(=S)[nH]c2c1)N1CCOCC1,-69,0,0,0,0
CCCCN(CCCC)CCCNC(=O)C1CC(c2cc(C(F)(F)F)cc(C(F)(F)F)c2)=NO1 (stereo not given),0,0,-66,-,0
Cc1ccc(NC(=O)CN2C(=O)N/C(=C\c3cccn3-c3cccc(C(=O)O)c3)C2=O)cc1,-76,?,0,0,0
CC[C@]12c3[nH]c4cc(-c5ccco5)ccc4c3CCN1C(=O)[C@@H](CC(=O)NCC13CC4CC(CC(C4)C1)C3)C[C@@H]2C(=O)N1CCN(C(=O)c2ccco2)CC1,-51,0,0,0,0
CCOC(=O)c1ccc(S(=O)(=O)Nc2nc3cc(S(=O)(=O)NC4=NCCCCC4)ccc3s2)cc1,-54,0,0,0,0
C=CCNC(=O)/C(C#N)=C\c1cc(Cl)c(O)c(OCC)c1,-59,0,0,0,0
O=C1NC(=S)S/C1=C\c1coc2ccccc2c1=O,-73,-,0,0,0
N#CCC(=O)Nc1ccc(C(=O)OCC(=O)c2ccc3c(c2)OCO3)cc1,0,0,0,0,0
Cc1ccc(NS(=O)(=O)c2ccc3c(c2)CCO3)cc1C,-,-,-,-,0
